Measured values taken from PubChem BioAssay (NCATS).
A number with no mark means an inactive call. Activity calls are given as the source filed them. Calls come from the whole dose curve; as a rule, active = well fitted curve in the direction sought with a large enough effect (not every such curve was filed as active); inconclusive = small, poorly fitted or top-dose-only effect, or effect the other way, or another doubt; inactive = no such curve, though single readings can be large or run the other way.

These compounds were tested against Pyruvate kinase PKM (Homo sapiens) (UniProt P14618) (assay: qHTS Assay for Activators of Human Muscle Pyruvate Kinase (AID 954;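 note: 0% = uninhibited enzyme and -100% = no enzyme or full thiadiazolimine inhibition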)). Conditions: purified human muscle pyruvate kinase, luciferase-coupled luminescence, 1 h; series mostly up to 57.5 µM; activity change, negative = inhibition: at the top concentration.
Sequence of Pyruvate kinase PKM (Homo sapiens) (P14618 whole entry, looked up): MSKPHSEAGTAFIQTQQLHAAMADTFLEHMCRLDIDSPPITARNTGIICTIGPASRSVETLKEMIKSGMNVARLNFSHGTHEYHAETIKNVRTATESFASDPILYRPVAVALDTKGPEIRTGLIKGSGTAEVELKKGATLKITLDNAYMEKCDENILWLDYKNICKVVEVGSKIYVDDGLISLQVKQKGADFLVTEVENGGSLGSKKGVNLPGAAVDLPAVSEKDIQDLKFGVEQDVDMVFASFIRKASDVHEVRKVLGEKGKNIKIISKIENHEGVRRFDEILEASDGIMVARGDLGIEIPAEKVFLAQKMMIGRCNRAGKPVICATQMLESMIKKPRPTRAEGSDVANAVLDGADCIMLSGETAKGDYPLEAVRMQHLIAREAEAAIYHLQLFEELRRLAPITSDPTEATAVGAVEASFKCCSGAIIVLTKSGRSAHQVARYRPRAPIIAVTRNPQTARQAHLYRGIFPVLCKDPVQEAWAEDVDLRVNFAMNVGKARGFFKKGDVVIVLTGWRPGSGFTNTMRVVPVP
Protocol: NIH Molecular Libraries Screening Centers Network [MLSCN]
NIH Chemical Genomics Center [NCGC]
Wael M. Rabeh, Lyudmila Nedyalkova and Hee-Wan Park [Structural Genomics Consortium, 100 College St. Toronto, Ontario, Canada]
Human pyruvate kinase muscle 2 enzyme was supplied as a highly purified (>95% pure) preparation by the Structural Genomics Consortium in Toronto (Ontario, Canada) and was assayed for its ability to generate ATP from ADP using phosphoenolpyruvate (PEP) as a substrate. ATP generation was detected in a coupled reaction by luciferase-mediated luminescence, an ATP-dependent process. Pyruvate kinase substrates, PEP and ADP, were present in the assay at Km and approximately […]-fold below Km respectively. The enzyme was assayed at an intermediate level of activity to screen for inhibitors and activators.
NCGC Assay Protocol Summary:
Three uL of substrate mix (final concentration, 50 mM imidazole pH 7.2, 50 mM KCl, 7 mM MgCl2, 0.5 mM PEP, 0.1 mM ADP, 0.01% Tween 20, 0.05% BSA) was dispensed into 1536 well plates. 23 nL of compound were delivered by a pin tool and 1 uL of enzyme mix (final concentration, 0.1 nM pyruvate kinase, 50 mM imidazole pH 7.2, 0.05% BSA) was added. Plates were incubated at room temperature for 1 hour. Two uL of detection and kinase stop mix (PKLight, Cambrex) was added, the plates centrifuged, and luminescence read by a ViewLux (Perkin Elmer) at 5 second exposure/plate. Data were normalized to the uninhibited and AC100 inhibition (no enzyme or 110 uM N-methyl-2,3-diphenyl-1,2,4-thiadiazol-5-imine; CID: 682802; LOPAC-S-4063). To monitor activation, 0.3 nM pyruvate kinase was included in one control column.

Compound	activity change, negative = inhibition	outcome
c1ccc2c(c1)[I+]c1ccccc1-2	-19.4%	
CP(=O)(O)C1=CCNCC1	-15.5%	
O=P(O)(O)C(Cl)(Cl)P(=O)(O)O	11.8%	
Clc1ccc(N2C[C@H]3CC[C@@H](C2)N3)nn1	-8.96%	
OCc1cnc[nH]1	-27.1%	
NC(=O)COc1c(F)cc(SCCNS(=O)(=O)c2ccccc2)cc1F	16.9%	
CCCn1c(=O)c2[nH]c(C3CCCC3)nc2n(CCCOC(=O)c2ccc(S(=O)(=O)F)cc2)c1=O	4.12%	
C[C@H](N)CN1CCc2ccc(Br)cc21	-8.72%	
O=[N+]([O-])c1cc(O)c(O)c([N+](=O)[O-])c1	9.14%	
CCS(=O)(=O)Nc1cccc(C(=C2CCCCC2)c2cnc[nH]2)c1	-3.24%	
c1ccc2c(N3CCNCC3)cccc2c1	-16.4%	
Nc1ccc(CCN2CCN(c3cccc(C(F)(F)F)c3)CC2)cc1	-6.06%	
NC(=O)c1cc(N2CC2)c([N+](=O)[O-])cc1[N+](=O)[O-]	5.99%	
Cc1sc2ccccc2c1CC1=NCCN1	-29.1%	
CCCN1CCc2cc(O)cc3c2[C@H]1Cc1ccc(O)c(O)c1-3	22.4%	
CCCN(CCC)[C@@H]1CCc2cccc(O)c2C1		inactive
C[N+](C)(C)CC#CCN1CCCC1=O	-24.4%	
N[C@@H](Cn1oc(=O)[nH]c1=O)C(=O)O	-0.278%	
c1ccc2cc(CC3=NCCN3)ccc2c1	7.26%	
Clc1cc(I)cc(Cl)c1NC1=NCCN1	-5.51%	

Compound	activity change, negative = inhibition	outcome
C[N+]1(C)CCN(c2ccccc2)CC1	-10.7%	
CC(=O)NBr	-1.59%	
N#CCCN	-6.61%	
C[N+](C)(C)CCOC(=O)CBr	14.6%	
N#CC(C#N)=Cc1cc(O)c(O)c(O)c1	-27%	
O=C1C=CC(=O)C=C1	2.6%	
Cc1[nH]c2ccc(O)cc2c1CCN	-11.8%	
CC(C)(C)c1cc(C=C(C#N)C#N)cc(C(C)(C)C)c1O	-27.7%	
COc1ccc2[nH]cc(CCN)c2c1	-9.56%	
O=C(O)c1cc[c]([Hg][Cl])cc1	-95%	
NCCc1ccc(S(=O)(=O)F)cc1	-12.5%	
CCCn1c(C)c(C(=O)c2ccc3ccccc3c2)c2ccccc21	1.75%	
O=[N+]([O-])c1ccc2nc(N3CCNCC3)ccc2c1	-15.9%	
CCCN(CCC)C1Cc2cc(OC)c(OC)cc2C1	-5.11%	
C[C@@H]1[C@@H]2Cc3ccc(O)cc3[C@@]1(C)CCN2CC1CC1	-12%	
O=S1(=O)N(CCN2CC=C(c3c[nH]c4cc(F)ccc34)CC2)c2cccc3c2N1CCC3	-18.7%	
NCCCP(=O)(O)O	16.5%	
COc1ccc2c(c1)/C(=C/c1cnc[nH]1)C(=O)N2	-28.4%	
NC(=O)CI	-22.5%	
CN1CCC(c2c[nH]c3ccc(O)cc23)CC1	-26.3%	
